This is an account of results in PubChem BioAssay (NCI).

Some test systems named below: T-47D breast; BT-549 breast; MDA-MB-435 melanoma; SW-620 colon; MCF7 breast; HCC-2998 colon; KM12 colon; HCT-116 colon.
Holding throughout (experiment): NCI-60 one-dose screen, 48 h (100 = growth as untreated, 0 = no growth, -100 = all killed)
Common to all, as to conditions: 10 µM unless noted

Each structure is given as a SMILES string. The panel holds about 83,000 compounds, 20% with a hit somewhere; the sample as a whole holds those more often.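 Growth was measured after 48 h exposure to one concentration of compound in 96-well plates. Values under 10 count as active.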 Values without a mark were called inactive. Active and inactive are the calls of the source.

Regarding `CS(=O)(=O)c1ccc(C(=O)N2N=C(c3ccccc3)CC2c2ccc3c(c2)OCO3)cc1` (stereo not drawn), the growth was 78.5% in the test with T-47D breast; 86.3% in the test with BT-549 breast; 113% with MDA-MB-435 melanoma; 100% in the test with SW-620 colon; 84.1% with MCF7 breast; 99.3% in the test with HCC-2998 colon. For the same compound, the growth in the test on KM12 colon was 93.6%.

As to `Clc1nnc2c3ccccc3ccn12`, the growth with T-47D breast is 108%; with BT-549 breast it was 97.9%; in the test on MDA-MB-435 melanoma, 111%; with SW-620 colon, 96.7%; with MCF7 breast, 107%; in the test on HCT-116 colon, 103%. For the same compound, the values for the growth with HCC-2998 colon and with KM12 colon were 115% and 109%, respectively.

As for `O/N=C/c1ccncc1`, the growth in the test with T-47D breast is 97.3%; in the test on BT-549 breast, 117%; in the test with MDA-MB-435 melanoma, 100%; in the test on SW-620 colon it was 102%; in the test on MCF7 breast, 97.3%; in the test with HCT-116 colon, 118%. The growth is 102% in the test on HCC-2998 colon and 105% with KM12 colon.

For `CC1CCCN(CCCCOc2ccc(-c3ccc(C#N)cc3)cc2)C1` (stereo not drawn), the growth in the test with T-47D breast was 79.1%; in the test on BT-549 breast, 85.6%; with MDA-MB-435 melanoma, 99.4%; in the test on SW-620 colon, 96.8%; in the test with MCF7 breast, 86.4%; in the test on HCT-116 colon, 87.8%. In addition, the growth is 86.6% with HCC-2998 colon and 96.1% in the test on KM12 colon.

For `C[C@H](NC(=O)c1snnc1C1CC1)c1c(F)cccc1Cl`, the growth was 258% in the test with T-47D breast; 139% in the test on BT-549 breast; 106% with MDA-MB-435 melanoma; 106% with SW-620 colon; 98.7% in the test on MCF7 breast; 122% in the test with HCT-116 colon. The growth in the test with HCC-2998 colon is 95.7%; in the test on KM12 colon it was 114%.

As to `S=C(Nc1ccc(Cl)cc1)Nc1ccc(Cl)cc1` (tested in a mixture with another compound), the growth is 11.6% in the test on T-47D breast; 12.8% in the test with BT-549 breast; 3.6% (active) in the test on MDA-MB-435 melanoma; 11.8% with SW-620 colon; 7.15% (active) with MCF7 breast; 0.154% (active) in the test with HCT-116 colon. For the same compound, the growth in the test with HCC-2998 colon is 17.8%; in the test with KM12 colon, 3.43% (active).

As to `CCC1N=C(N)N=C(N)N1c1ccc(Cl)cc1` (stereo not drawn), the growth in the test on T-47D breast was 95.7%; in the test with BT-549 breast it was 100%; in the test on MDA-MB-435 melanoma it was 79.5%; with SW-620 colon, 72.3%; with MCF7 breast, 91.3%; in the test on HCT-116 colon it was 61.1%. The growth with HCC-2998 colon is 95.4%; with KM12 colon, 97.4%.

For `COc1ccc2nc3cc(Cl)ccc3c(NC(=O)CSc3ccc(Cl)cc3)c2c1`, the growth in the test on T-47D breast was -79.6% (active); with BT-549 breast it was -98.7% (active); with MDA-MB-435 melanoma, -82.4% (active); with SW-620 colon, -80.4% (active); with MCF7 breast, -60% (active); in the test with HCT-116 colon, -94.4% (active). Moreover, the growth with KM12 colon was -75.4% (active).

Regarding `Cc1cc(O)ccc1Sc1ccccc1[N+](=O)[O-]`, the growth with T-47D breast is 98.7%; in the test on BT-549 breast, 93.2%; in the test on MDA-MB-435 melanoma, 57.7%; in the test with SW-620 colon it was 90.2%; with MCF7 breast, 118%; with HCT-116 colon, 98.1%. In addition, the growth is 97.5% in the test on HCC-2998 colon and 91.1% in the test with KM12 colon.

As for `C[N+](C)(C)CCCCCCCCCC[N+](C)(C)C`, the growth was 88.6% with T-47D breast; 78.7% in the test on BT-549 breast; 103% in the test on MDA-MB-435 melanoma; 95.8% in the test with SW-620 colon; 91% in the test with MCF7 breast; 106% with HCT-116 colon. The values for the growth in the test on HCC-2998 colon and in the test with KM12 colon were 105% and 103%, respectively.

On to `Nc1ncnc2c1N=C(c1ccc3c(c1)OCO3)CC(c1ccc(Cl)cc1)N2` (stereo not drawn), for which the growth in the test with T-47D breast was 55.8%; in the test with BT-549 breast, 81.2%; in the test on MDA-MB-435 melanoma it was 78.7%; in the test on SW-620 colon, 79.9%; with MCF7 breast it was 56.6%; with HCT-116 colon it was 87.3%. Besides, the growth in the test with KM12 colon was 71.7%.

With `OC(COCc1ccccc1)COCc1ccccc1`, the growth in the test on T-47D breast was 101%; with BT-549 breast, 98.6%; with MDA-MB-435 melanoma it was 112%; with SW-620 colon it was 110%; in the test on MCF7 breast, 92.6%; in the test with HCC-2998 colon it was 97.9%. In addition, the growth in the test with KM12 colon was 105%.

`O=C(NCCN1CCCCC1)n1cc(-c2ccncc2)c(-c2ccc(Cl)c(O)c2)n1`: the growth was 79.2% in the test on T-47D breast; 68.9% in the test on BT-549 breast; 58.9% in the test with MDA-MB-435 melanoma; 100% with SW-620 colon; 91% in the test on MCF7 breast; 113% in the test with HCC-2998 colon. Further, in the test on KM12 colon, the growth was 102%.

As to `CNC(=O)OC1C(O[C@H]2C[C@H]3[C@@H]4CC=C5C[C@@H](O)CC[C@]5(C)[C@H]4CC[C@]3(C)[C@H]2[C@H](C)C(=O)CCC(C)C)OCC(O)C1OC1OCC(O)C(O)C1OC(=O)c1ccc(OC)cc1` (stereo partly drawn), the growth in the test with T-47D breast was 10.2%; in the test on BT-549 breast it was 18.3%; with MDA-MB-435 melanoma, -25.7% (active); in the test on SW-620 colon it was -37.2% (active); in the test with MCF7 breast it was 3.66% (active); in the test on HCC-2998 colon it was 67.3%. The growth in the test with KM12 colon is 36.5%.

Consider `O=C(N/N=C/c1ccc([N+](=O)[O-])cc1)c1ccccc1Nc1ccnc(C(F)(F)F)c1`, for which the growth in the test on T-47D breast was 47.2%; in the test with BT-549 breast it was 87.4%; in the test with MDA-MB-435 melanoma, 90.2%; in the test on SW-620 colon, -44.6% (active); in the test with MCF7 breast, 95%; in the test with HCT-116 colon it was 76.8%. In addition, the growth in the test on KM12 colon was 87.1%.

In the case of `CCOC(=O)Cc1cc(Br)c(OCc2ccccc2)c(Br)c1`, the growth is 85.6% in the test on T-47D breast; 98.3% in the test with BT-549 breast; 96.3% with MDA-MB-435 melanoma; 113% in the test on SW-620 colon; 107% in the test with MCF7 breast; 93.8% with HCT-116 colon. Moreover, the growth was 98.5% in the test on HCC-2998 colon and 107% with KM12 colon.

`c1ccc(-c2nnn(-c3ccccc3)n2)cc1`: the growth with T-47D breast is 108%; with BT-549 breast, 87.5%; with MDA-MB-435 melanoma, 106%; in the test on SW-620 colon it was 113%; with MCF7 breast, 71%; in the test on HCC-2998 colon, 107%. Moreover, the growth in the test on KM12 colon is 107%.
